# Experimental data: PubChem BioAssay (NCATS)
# Inconclusive results are not listed. Where a call stands in place of a potency, no number is given. Activity calls are given as the source filed them. Unless noted, calls come from the whole dose curve; as a rule, active = well fitted curve in the direction sought with a large enough effect; inconclusive = small, poorly fitted or top-dose-only effect, or another doubt; inactive = no such curve, though single readings can be large; an effect the other way counts as inactive or inconclusive.
# Tests used:
# [1] = biological target: D(1A) dopamine receptor (Homo sapiens) (UniProt P21728); experiment: HTS Assay for Allosteric Agonists of the Human D1 Dopamine Receptor: Primary Screen for Potentiators (AID 488982)
# Outline: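 Tetracycline-induced HEK293 Trex D1 cells with forced coupling to calcium, loaded with no-wash calcium dye; kinetic fluorescence read 180 s after compound addition for agonism, then a further 180 s after an EC20 dopamine challenge for potentiation.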
# [2] = biological target: D(1A) dopamine receptor (Homo sapiens) (UniProt P21728); experiment: HTS Assay for Allosteric Agonists of the Human D1 Dopamine Receptor: Primary Screen for Antagonists (AID 488983);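 note: calcium flux response to an EC80 dopamine challenge measured with no-wash dye; nearly all actives have a fitted effect of over 65% in size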
# Outline: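 Calcium-flux read-out in inducible HEK293 T-REx cells expressing D1, dye-loaded 30–90 min at room temperature. Kinetic reads: 180 s after compound (agonist phase), then 180 s after an EC80 dopamine challenge.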
# [3] = Validation screen for small molecules that induce genotoxicity in human embryonic kidney (HEK293T) cells expressing luciferase-tagged ELG1 (AID 493106)
# Outline: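 ELG1-luciferase reporter readout (ONE-Glo, 30 min, room temperature) after 16 hr compound treatment at 37 °C of HEK293T cells at 2,000 per well. Rising luminescence flags genotoxic stress.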
# [4] = biological target: ATPase family AAA domain-containing protein 5 (Homo sapiens) (UniProt Q96QE3); experiment: Validation screen for small molecules that inhibit ELG1-dependent DNA repair in human embryonic kidney (HEK293T) cells expressing luciferase-tagged ELG1 (AID 493107);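 note: series mostly up to about 46 µM; inhibitors lower the ELG1-luciferase luminescence signal; nearly all actives have a fitted effect of over 70% in size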
# Outline: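 Luciferase read-out, ONE-Glo, 30 min at room temperature, follows 16 h co-exposure at 37 C of compound and the DNA-damaging agent 5-fluorouridine. Cells: HEK293T with ELG1-luciferase fusion, 2,000 per well, DMSO as vehicle.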
# [5] = Nrf2 qHTS screen for inhibitors: Validation (AID 493153; active = well fitted inhibition curve with a large enough effect in the main read-out, with a control signal flat, not every such curve was filed as active); details: viability change: measured here: cytotoxicity max response
# Outline: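 Concentration-response on A549 ARE_Fluc reporter cells exposed 18-24 h at 37 C, 5% CO2. Cytotoxicity read first by CellTiter-Fluor fluorescence (Ex 405/Em 525), then Nrf2 inhibition by BugLite luminescence after 15 min.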
# [6] = qHTS for Inhibitors of Cell Surface uPA Generation: Validation Assay (AID 493164);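 note: RAW 264.7 macrophage cells exposed to compound for 18 h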
# Outline: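 ATP-Lite luminescence read-out: ATP remains high when uPA activity-dependent LF translocation into the cytoplasm is blocked. RAW 264.7 cells, 18 h compound exposure at 37 C; 7-point titration, 2.45 nM to 38.3 uM final.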
# [7] = biological target: Peptidyl-prolyl cis-trans isomerase NIMA-interacting 1 (Homo sapiens) (UniProt Q13526); experiment: qHTS Validation Assay to Find Inhibitors of Pin1 (AID 504536; active = well fitted inhibition curve with a large enough effect in the polarisation, with a control signal flat, not every such curve was filed as active; the % refers to the polarisation)
# Outline: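 Fluorescence polarization competition: compounds (titration) displace HiFluor-488-labeled Pin1-1b peptide from Pin1 (0.3 uM final) in pH 7.5 HEPES buffer with DTT, 10 min at room temperature; %Activity normalized to no-enzyme wells, curves fitted.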
# [8] = biological target: Phosphoglycerate kinase, glycosomal (Trypanosoma brucei brucei) (UniProt P07378); experiment: qHTS Validation Assay to Find Inhibitors of Phosphoglycerate Kinase (AID 504547)
# Outline: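 Compounds are pinned into the substrate/PGK mixture, and GAPDH (100nM final) is added to start the reaction by producing 1,3-BPG. After 60 minutes at room temperature, Kinase-Glo Plus is added and luminescence is measured 10 minutes later.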
# [9] = biological target: phosphoglycerate mutase (Leishmania major) (UniProt Q4Q090); experiment: qHTS Validation Assay to Find Inhibitors of Phosphoglycerate Mutase (AID 504548);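 note: end-point luminescence from Kinase-GloPlus after the PGAM reaction; series mostly up to about 58 µM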
# Outline: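 Inhibition of L. major PGAM was assessed by Kinase-GloPlus luminescence following a 45-minute room-temperature reaction with enzyme at 1.25nM final.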
# [10] = Inducers of the Endoplasmic Reticulum Stress Response (ERSR) in human glioma: Validation (AID 504836); note: potency is the fitted concentration of half-maximal effect
# Outline: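 Stably transfected U87-MG glioma cells carrying a GRP78-based luciferase sensor; 16 h compound incubation. Luminescence end-point read 10 min after Bright-Glo addition at room temperature.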
# [11] = qHTS for Inhibitors of ATXN expression: Validation of Cytotoxic Assay (AID 588349)
# Outline: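 Cytotoxicity counter-screen: ATP-based luminescent viability (CellTiter Glo) after 72 hr exposure of HEK293 cells to a compound titration at 37 degrees C.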
# [12] = qHTS for Inhibitors of ATXN expression: Validation (AID 588378); note: series mostly up to about 57 µM; nearly all actives have a fitted effect of over 75% in size
# Outline: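 HEK293 cells carrying ATXN2-firefly luciferase reporter, treated with compound 24 h at 37 °C. Viability read first by CellTiter-Fluor (405/525 nm), then reporter expression by Bright-Glo luminescence; controls were a known ATXN2 expression inhibitor and a luciferase inhibitor.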
# [13] = biological target: ATP-dependent 6-phosphofructokinase (Trypanosoma brucei brucei) (UniProt O15648); experiment: qHTS Assay to Find Inhibitors of T. brucei phosphofructokinase: hit validation (AID 492961);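 note: luminescence reports ADP formed as PFK phosphorylates fructose-6-phosphate with ATP; series mostly up to about 51 µM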
# Outline: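 Inhibition of parasite PFK is measured as reduced ADP formation, quantified via luciferase after ATP depletion. Assay used 0.1 mM ATP, 0.5 mM F6P, 1.25 nM enzyme, 45 min incubation.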
# [14] = biological target: Ubiquitin carboxyl-terminal hydrolase 1 (Homo sapiens) (UniProt O94782); experiment: Inhibitors of USP1/UAF1: Pilot qHTS (AID 504865); note: nearly all actives have a fitted effect of over 35% in size; note: potency is the fitted concentration of half-maximal effect
# Outline: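 USP1/UAF1 complex at 1 nM preincubated 15 min at room temperature with compound, then Ub-Rho substrate added at 150 nM final. Fluorescence (480/540 nm) read kinetically in 50 mM HEPES pH 7.8, 0.5 mM EDTA, 1 mM TCEP, 0.1 mg/ml BSA, 0.01% Tween-20.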
# [15] = biological target: Thyrotropin-releasing hormone receptor (Homo sapiens) (UniProt P34981); experiment: qHTS for Small Molecule Agonists and Allosteric Enhancers of Human TRH Receptor: Validation Screen for Agonists (AID 493127;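 active = calcium activation more than 3 SD above the typical response in the agonist read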;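 note: intracellular calcium rise by fluo-8 fluorescence before TRH EC20 addition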); details: TRH receptor agonist cell assay; at 2 µM; stronger effect = higher value
# Outline: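 Compound-evoked intracellular calcium release in fluo-8-loaded TRHR cells, read kinetically on FDSS (Ex 480/Em 530, 1 s/cycle) after 23 nL pintool transfer. Agonist phase preceded 10 nM TRH EC20 addition.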
# [16] = biological target: Galactokinase (Homo sapiens) (UniProt P51570); experiment: qHTS Validation Assay for Inhibitors of Human Galactokinase (GALK) (AID 493189)
# Outline: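 GALK (5 nM) with 35 uM ATP and 100 uM galactose in HEPES pH 8.0 with MgCl2, NaCl, DTT and BSA. Reaction ran 1 h at room temperature. Residual ATP read by Kinase-Glo Plus luminescence.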
# [17] = Validation screen for small molecules that induce DNA re-replication in SW480 colon adenocarcinoma cells (AID 504364)
# Outline: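 Image-based DNA content read-out: Hoechst stain 40 min, total nuclear fluorescence intensity (ex 405 nm, em 500-530 nm) after 48 h compound exposure of 250 SW480 cells/well at 37 C, 5% CO2, versus DMSO vehicle.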
# [18] = biological target: DNA dC->dU-editing enzyme APOBEC-3G (Homo sapiens) (UniProt Q9HC16); experiment: qHTS for inhibitors of Vif-A3G interactions: Validation (AID 588379)
# Outline: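 Yellow fluorescence (Ex 488, Em 500-530) of Vif-coexpressing HeLa A3G-eYFP cells, scanned by Acumen cytometer, reports blocked A3G degradation. Cells plated at 700/well overnight at 37 deg C before compound addition, then a further overnight compound incubation at 37 deg C.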
# [19] = biological target: Estrogen receptor (Homo sapiens) (UniProt P03372); experiment: qHTS assay for small molecule antagonists of estrogen receptor alpha signaling (AID 588513; active = well fitted curve in the direction sought with a large enough effect in the signal ratio, with a control signal flat, not every such curve was filed as active; the % refers to the signal ratio)
# Outline: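 ER-alpha-UAS-bla GripTite HEK 293 cells in 2% charcoal/dextran-treated FBS medium; compounds titrated (1:2, duplicate), then stimulated with 0.5 nM 17-beta-estradiol for 18 h at 37C. CCF4 beta-lactamase fluorescence; Hill-fit IC50 and efficacy.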
# Chain of Peptidyl-prolyl cis-trans isomerase NIMA-interacting 1 (Homo sapiens) (Q13526 whole entry, looked up): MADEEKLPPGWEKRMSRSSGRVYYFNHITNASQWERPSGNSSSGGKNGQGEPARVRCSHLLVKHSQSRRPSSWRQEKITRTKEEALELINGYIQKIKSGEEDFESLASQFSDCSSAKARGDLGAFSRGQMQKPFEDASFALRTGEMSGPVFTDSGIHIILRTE
# Chain of Phosphoglycerate kinase, glycosomal (Trypanosoma brucei brucei) (P07378 whole entry, looked up): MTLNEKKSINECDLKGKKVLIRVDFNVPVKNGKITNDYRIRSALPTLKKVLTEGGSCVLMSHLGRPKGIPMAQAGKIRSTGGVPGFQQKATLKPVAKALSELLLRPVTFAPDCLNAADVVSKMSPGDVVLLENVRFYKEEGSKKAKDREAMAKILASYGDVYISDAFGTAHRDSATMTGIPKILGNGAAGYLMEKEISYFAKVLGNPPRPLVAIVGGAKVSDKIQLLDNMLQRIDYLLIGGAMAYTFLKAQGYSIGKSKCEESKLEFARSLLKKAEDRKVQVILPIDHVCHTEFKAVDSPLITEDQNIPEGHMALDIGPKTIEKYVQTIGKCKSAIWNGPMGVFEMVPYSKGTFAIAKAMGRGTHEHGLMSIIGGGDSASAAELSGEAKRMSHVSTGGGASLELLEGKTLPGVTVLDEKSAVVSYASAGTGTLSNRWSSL
# Chain of Galactokinase (Homo sapiens) (P51570 whole entry, looked up): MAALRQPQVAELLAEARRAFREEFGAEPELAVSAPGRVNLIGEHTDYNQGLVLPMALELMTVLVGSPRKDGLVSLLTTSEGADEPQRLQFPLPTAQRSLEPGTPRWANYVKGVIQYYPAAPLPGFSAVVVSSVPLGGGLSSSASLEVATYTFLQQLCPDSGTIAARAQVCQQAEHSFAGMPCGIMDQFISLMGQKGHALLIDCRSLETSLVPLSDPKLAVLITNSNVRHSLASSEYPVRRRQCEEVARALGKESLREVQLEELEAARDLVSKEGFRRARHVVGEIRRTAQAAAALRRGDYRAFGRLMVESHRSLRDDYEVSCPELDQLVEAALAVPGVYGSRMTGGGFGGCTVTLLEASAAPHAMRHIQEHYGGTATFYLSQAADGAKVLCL
# Chain of Estrogen receptor (Homo sapiens) (P03372 whole entry, looked up): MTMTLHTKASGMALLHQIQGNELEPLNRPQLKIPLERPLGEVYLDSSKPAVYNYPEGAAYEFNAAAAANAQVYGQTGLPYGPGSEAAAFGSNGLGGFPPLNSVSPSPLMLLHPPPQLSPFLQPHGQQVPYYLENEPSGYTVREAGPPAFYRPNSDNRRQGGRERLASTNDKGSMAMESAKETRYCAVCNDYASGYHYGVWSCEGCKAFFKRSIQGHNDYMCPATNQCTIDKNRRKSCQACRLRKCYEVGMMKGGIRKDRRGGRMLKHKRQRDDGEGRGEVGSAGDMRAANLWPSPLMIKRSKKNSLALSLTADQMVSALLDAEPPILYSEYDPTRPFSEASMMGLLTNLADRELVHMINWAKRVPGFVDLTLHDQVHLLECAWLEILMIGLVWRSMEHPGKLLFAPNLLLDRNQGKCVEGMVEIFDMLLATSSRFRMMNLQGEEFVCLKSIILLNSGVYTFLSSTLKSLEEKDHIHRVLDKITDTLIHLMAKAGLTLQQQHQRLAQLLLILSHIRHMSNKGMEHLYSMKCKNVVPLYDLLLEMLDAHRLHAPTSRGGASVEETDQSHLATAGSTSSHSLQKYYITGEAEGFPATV
# Chain of Thyrotropin-releasing hormone receptor (Homo sapiens) (P34981 whole entry, looked up): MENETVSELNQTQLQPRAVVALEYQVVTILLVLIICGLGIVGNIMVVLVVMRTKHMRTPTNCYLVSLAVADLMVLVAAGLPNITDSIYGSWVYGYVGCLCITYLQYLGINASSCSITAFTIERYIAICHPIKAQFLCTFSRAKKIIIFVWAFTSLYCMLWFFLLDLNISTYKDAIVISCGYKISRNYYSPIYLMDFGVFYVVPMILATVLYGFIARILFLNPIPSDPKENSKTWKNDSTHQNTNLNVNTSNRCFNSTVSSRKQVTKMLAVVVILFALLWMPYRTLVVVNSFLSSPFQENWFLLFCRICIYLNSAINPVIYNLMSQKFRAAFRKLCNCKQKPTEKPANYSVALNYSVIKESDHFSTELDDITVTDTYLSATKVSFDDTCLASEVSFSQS
# Chain of DNA dC->dU-editing enzyme APOBEC-3G (Homo sapiens) (Q9HC16 whole entry, looked up): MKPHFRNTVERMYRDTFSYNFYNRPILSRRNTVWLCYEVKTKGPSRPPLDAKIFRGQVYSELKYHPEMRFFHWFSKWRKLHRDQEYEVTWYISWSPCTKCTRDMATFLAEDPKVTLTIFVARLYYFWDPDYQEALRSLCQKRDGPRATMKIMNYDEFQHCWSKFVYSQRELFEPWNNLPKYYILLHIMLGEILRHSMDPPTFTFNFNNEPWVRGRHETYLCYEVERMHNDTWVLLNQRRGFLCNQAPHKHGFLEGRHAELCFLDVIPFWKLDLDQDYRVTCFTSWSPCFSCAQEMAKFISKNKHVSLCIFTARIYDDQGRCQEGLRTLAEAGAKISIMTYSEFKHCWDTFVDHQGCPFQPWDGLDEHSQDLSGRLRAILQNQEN
# Chain of ATP-dependent 6-phosphofructokinase (Trypanosoma brucei brucei) (O15648 whole entry, looked up): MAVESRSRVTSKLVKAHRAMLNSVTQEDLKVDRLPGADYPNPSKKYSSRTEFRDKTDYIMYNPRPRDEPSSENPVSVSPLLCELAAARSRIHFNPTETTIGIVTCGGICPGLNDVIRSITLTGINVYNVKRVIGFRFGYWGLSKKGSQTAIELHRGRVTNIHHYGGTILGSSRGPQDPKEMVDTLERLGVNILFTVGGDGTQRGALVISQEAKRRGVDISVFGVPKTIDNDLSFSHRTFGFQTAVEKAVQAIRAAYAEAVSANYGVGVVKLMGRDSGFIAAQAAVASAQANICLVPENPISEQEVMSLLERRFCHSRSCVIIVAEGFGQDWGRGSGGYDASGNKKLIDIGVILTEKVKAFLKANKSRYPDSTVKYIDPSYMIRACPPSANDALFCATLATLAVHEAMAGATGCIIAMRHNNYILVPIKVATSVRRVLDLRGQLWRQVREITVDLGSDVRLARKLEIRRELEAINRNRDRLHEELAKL
# Chain of D(1A) dopamine receptor (Homo sapiens) (P21728 whole entry, looked up): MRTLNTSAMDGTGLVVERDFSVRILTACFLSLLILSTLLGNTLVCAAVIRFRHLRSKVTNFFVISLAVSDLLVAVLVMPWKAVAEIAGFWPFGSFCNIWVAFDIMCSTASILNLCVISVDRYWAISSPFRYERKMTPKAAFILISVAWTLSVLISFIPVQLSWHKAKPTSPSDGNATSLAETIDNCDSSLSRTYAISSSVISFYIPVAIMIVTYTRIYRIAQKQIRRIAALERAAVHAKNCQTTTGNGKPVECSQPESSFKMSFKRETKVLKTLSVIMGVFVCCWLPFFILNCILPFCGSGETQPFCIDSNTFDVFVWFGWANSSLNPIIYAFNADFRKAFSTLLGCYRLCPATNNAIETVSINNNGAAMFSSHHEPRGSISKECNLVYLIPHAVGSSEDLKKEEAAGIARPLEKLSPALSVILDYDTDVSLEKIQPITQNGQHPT
# Chain of Ubiquitin carboxyl-terminal hydrolase 1 (Homo sapiens) (O94782 whole entry, looked up): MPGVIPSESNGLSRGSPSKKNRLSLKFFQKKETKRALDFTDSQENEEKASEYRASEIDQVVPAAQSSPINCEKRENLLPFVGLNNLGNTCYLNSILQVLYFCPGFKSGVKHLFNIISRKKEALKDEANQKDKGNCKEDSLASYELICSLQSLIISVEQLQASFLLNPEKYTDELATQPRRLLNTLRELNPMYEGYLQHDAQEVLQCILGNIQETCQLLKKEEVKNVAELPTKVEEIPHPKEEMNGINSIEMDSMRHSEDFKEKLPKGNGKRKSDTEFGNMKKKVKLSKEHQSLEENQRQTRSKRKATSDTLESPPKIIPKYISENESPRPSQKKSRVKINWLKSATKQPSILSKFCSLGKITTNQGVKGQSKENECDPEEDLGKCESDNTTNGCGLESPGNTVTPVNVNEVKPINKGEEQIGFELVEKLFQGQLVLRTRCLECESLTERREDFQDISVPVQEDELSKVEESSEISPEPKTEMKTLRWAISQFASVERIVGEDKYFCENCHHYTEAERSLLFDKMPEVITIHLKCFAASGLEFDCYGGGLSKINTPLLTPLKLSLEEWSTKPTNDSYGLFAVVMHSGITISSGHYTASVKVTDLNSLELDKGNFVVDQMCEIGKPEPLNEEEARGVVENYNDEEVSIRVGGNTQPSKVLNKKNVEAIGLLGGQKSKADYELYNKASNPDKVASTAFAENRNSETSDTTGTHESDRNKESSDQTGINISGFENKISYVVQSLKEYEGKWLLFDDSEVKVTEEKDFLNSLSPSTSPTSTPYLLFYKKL
# Chain of phosphoglycerate mutase (Leishmania major) (Q4Q090 1-553): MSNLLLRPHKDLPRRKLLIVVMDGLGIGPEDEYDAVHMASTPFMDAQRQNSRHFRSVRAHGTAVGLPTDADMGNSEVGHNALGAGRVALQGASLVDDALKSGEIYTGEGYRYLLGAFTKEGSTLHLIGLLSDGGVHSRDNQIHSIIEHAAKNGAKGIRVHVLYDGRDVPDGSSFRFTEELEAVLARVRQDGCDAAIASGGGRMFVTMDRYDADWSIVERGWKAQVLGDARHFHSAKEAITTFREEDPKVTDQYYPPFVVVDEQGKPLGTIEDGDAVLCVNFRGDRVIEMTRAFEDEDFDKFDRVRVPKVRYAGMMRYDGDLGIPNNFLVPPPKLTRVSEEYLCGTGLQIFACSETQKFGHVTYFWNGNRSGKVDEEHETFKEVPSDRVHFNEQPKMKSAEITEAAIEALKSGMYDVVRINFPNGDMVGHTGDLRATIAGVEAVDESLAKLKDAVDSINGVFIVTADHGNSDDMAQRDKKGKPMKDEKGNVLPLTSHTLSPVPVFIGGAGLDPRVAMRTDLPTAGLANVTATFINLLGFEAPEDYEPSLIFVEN
structure (smiles),measurement,setting,value
CC[C@@H](C(N)=O)N1CCCC1=O,outcome,[1],inactive
same,Potency,[2],inactive
same,outcome,[3],inactive
same,Potency,[4],inactive
same,outcome,[5],inactive
same,viability change,[5],0%
same,outcome,[6],inactive
same,outcome,[7],inactive
same,outcome,[8],inactive
same,outcome,[9],inactive
same,Potency,[10],inactive
same,outcome,[11],inactive
same,Potency,[12],inactive
O=[N+]([O-])c1ccc([As](=O)(O)O)cc1,Potency,[13],inactive
same,Potency,[14],inactive
CCCCc1ccc(C(=O)O)nc1,outcome,[1],inactive
same,Potency,[2],inactive
same,outcome,[3],inactive
same,Potency,[4],inactive
same,activation,[15],1.25% (inactive)
same,outcome,[6],inactive
same,outcome,[16],inactive
same,outcome,[17],inactive
same,outcome,[7],inactive
same,outcome,[8],inactive
same,outcome,[9],inactive
same,Potency,[10],inactive
same,outcome,[11],inactive
same,Potency,[12],inactive
same,outcome,[18],inactive
C#CC1(O)CCC2C3CCC4=CC(=O)CCC4(C)C3CCC21C (stereo not given),Potency,[13],inactive
same,Potency,[14],50.1 µM (active)
c1ccc(CCCN2CCN(CCOC(c3ccccc3)c3ccccc3)CC2)cc1,outcome,[1],inactive
same,outcome,[3],inactive
same,activation,[15],0.0625% (inactive)
same,outcome,[5],inactive
same,viability change,[5],-4.56%
same,outcome,[6],inactive
same,outcome,[16],inactive
same,outcome,[7],inactive
same,outcome,[8],inactive
same,outcome,[9],inactive
same,Potency,[10],inactive
same,outcome,[18],inactive
CC(=O)OCC1=C(C(=O)O)N2C(=O)[C@@H](N)[C@@H]2SC1,Potency,[13],inactive
CC(C)(C)NCC(O)c1ccc(O)c(CO)c1 (stereo not given),Potency,[10],inactive
CC(=O)Oc1ccccc1C(=O)O,Potency,[10],inactive
CN1C(=O)CC[C@H]1c1cccnc1,Potency,[10],inactive
COc1cc2nc(N3CCCN(C)CC3)nc(NC3CCN(Cc4ccccc4)CC3)c2cc1OC,Potency,[10],inactive
CC[C@@H]1C(=O)OC[C@@H]1Cc1cncn1C,outcome,[16],inactive
same,outcome,[17],inactive
Cc1cc(O)ccc1Cl,Potency,[13],inactive
same,Potency,[19],inactive
C[C@@H](N)C1CCC(C(=O)Nc2ccncc2)CC1 (stereo not given in full),Potency,[10],inactive
C1CCC(NC2CCCCC2)CC1,Potency,[13],inactive
same,Potency,[19],inactive
NC(CO)C(=O)NNCc1ccc(O)c(O)c1O (stereo not given),Potency,[10],inactive
O=C(O)COc1ccccc1,Potency,[13],inactive
same,Potency,[19],inactive
CC1=C(/C=C/C(C)=C/C=C/C(C)=C/C(=O)O)C(C)(C)CCC1,Potency,[10],inactive
NCCS,Potency,[10],inactive
CCOC(=O)C(C)Oc1cccc2c(=O)n(CC(=O)Nc3ccc4c(c3)OCCO4)ccc12 (stereo not given),Potency,[10],inactive
CCCCCCCCCC(CC)c1ccc(S(=O)(=O)O)cc1 (stereo not given),Potency,[13],inactive
same,Potency,[14],79.4 µM (active)
Cc1nc(-c2ccc(-c3ccc(C(=O)N4CCc5cc6c(cc54)C4(CCN(C)CC4)CO6)cc3)c(C)c2)no1,activation,[15],1.44% (inactive)
same,outcome,[16],inactive
same,outcome,[17],inactive
same,outcome,[18],inactive
CC(C)C[C@H](NC(=O)[C@@H](O)[C@H](N)Cc1ccccc1)C(=O)O,Potency,[10],inactive
CCN(CC)CCn1c(=O)c(Cc2ccc(OC)cc2)nc2ccccc21,Potency,[10],inactive
Clc1ccc(C(c2ccc(Cl)cc2)n2cc[n+](CC(OCc3ccc(Cl)cc3Cl)c3ccc(Cl)cc3Cl)c2)cc1 (stereo not given),outcome,[3],inactive
same,activation,[15],-4.62% (inactive)
same,outcome,[16],inactive
same,Potency,[10],inactive
CC(C)c1ccc2c(c1)c(SC(C)(C)C)c(CC(C)(C)C(=O)O)n2Cc1ccc(Cl)cc1,Potency,[10],inactive
NCCCC(N)(C(=O)O)C(F)F (stereo not given),Potency,[10],inactive
CC(C)(Sc1ccc(CCN(CCCCC2CCCCC2)C(=O)NC2CCCCC2)cc1)C(=O)O,Potency,[10],inactive
C[N+](C)(C)CC(=O)O,outcome,[16],inactive
same,outcome,[17],inactive
same,Potency,[10],inactive
CC(C[N+](C)(C)C)OC(N)=O (stereo not given),Potency,[10],inactive
CCN(CC)CCNC(=O)c1ccc(NC(C)=O)cc1,Potency,[10],inactive
CCc1c(C)[nH]c2c1C(=O)C(CN1CCOCC1)CC2 (stereo not given),Potency,[10],inactive
C/C=C(/C)C(=O)O[C@H]1C(C)=C2[C@H]([C@@H]1OC(=O)CCCCCCC)[C@@](C)(OC(C)=O)C[C@H](OC(=O)CCC)[C@@]1(O)[C@H]2OC(=O)[C@@]1(C)O,outcome,[3],inactive
same,outcome,[6],inactive
same,outcome,[8],inactive
same,outcome,[9],inactive
same,Potency,[10],0.0165 µM (active)
Cc1cccc(C#Cc2ccccc2)n1,Potency,[10],inactive
CN[C@@H](C)[C@H](O)c1ccccc1,activation,[15],3.19% (inactive)
same,outcome,[16],inactive
same,outcome,[17],inactive
O=C(O)C(Cl)Cl,Potency,[13],inactive
same,Potency,[14],inactive
same,Potency,[19],inactive
NC1CC1c1ccccc1 (stereo not given),outcome,[3],inactive
same,Potency,[4],inactive
same,activation,[15],1.44% (inactive)
same,outcome,[5],inactive
same,viability change,[5],-9.56%
same,outcome,[6],inactive
same,outcome,[16],inactive
same,outcome,[17],inactive
same,outcome,[7],inactive
same,outcome,[8],inactive
same,outcome,[9],inactive
same,Potency,[10],inactive
same,Potency,[14],inactive
same,outcome,[11],inactive
same,Potency,[12],inactive
C[C@]12CCC(=O)C(O)=C1CC[C@@H]1[C@H]3CCC(=O)[C@@]3(C)CC[C@@H]12,Potency,[13],inactive
same,Potency,[14],inactive
CCN1CCc2nc(N)oc2CC1,Potency,[10],inactive
C=CCC1=C(C)C(OC(=O)C2C(C=C(C)C)C2(C)C)CC1=O (stereo not given),Potency,[19],inactive
O=[N+]([O-])/N=C1\NCCN1Cc1ccc(Cl)nc1,Potency,[19],inactive
